Consider 29 molecules from PubChem BioAssay (NCATS).

Inconclusive results are not listed. Values without a mark were called inactive. The source made the active and inactive calls. Calls follow the shape of the dose curve; as a rule, active = well fitted curve in the direction sought with a large enough effect; inconclusive = small, poorly fitted or top-dose-only effect, or another doubt; inactive = no such curve, though single readings can be large; an effect the other way counts as inactive or inconclusive. Square brackets hold non-standard residues; d marks the D form. Peptide text beside a SMILES is read from it. ξ: configuration not given here. ξL = CC(C)CC(N)C(=O)O

One experiment is described as follows: Cytotoxicity qHTS for assessment of Hepg2 cells membrane integrity screened against the NCATS CANVASS Library (AID 1347387). To be noted: HepG2 LDH release (CytoTox-ONE) fluorescence, 5 h; series mostly up to 46.1 µM; cytotoxicity (LDH release): at the top concentration. The method in brief:
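Membrane damage in HepG2 monolayers was estimated from released LDH, measured with CytoTox-ONE (ex 560/em 590 nm), after 5 hr treatment across 0.59 nM - 46 uM final.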
In general terms: qHTS replaces the single test concentration by a dilution series.
As to `O[C@H]1C=C2[C@H]3CN(Cc4cc5c(cc43)OCO5)[C@H]2C[C@@H]1O`, the “cytotoxicity (LDH release)” value was -0.931.

As for `CC[C@@H](c1cc(OC)c(OC)cc1OC)[C@H](C)[C@@H](/C(C)=C/c1cc(OC)c(OC)cc1OC)c1cc(OC)c(OC)cc1OC`, the molecule was classed as inactive.

`C/C=C/c1cc2c(c(=O)o1)C(=O)[C@@H](O)[C@H](C)O2`: the “cytotoxicity (LDH release)” value is 3.31.

For the molecule `CN1CCc2cc3c(c4c2C1(C)C(=O)c1cc(O)ccc1-4)OCO3` (stereo unspecified), the “cytotoxicity (LDH release)” value is -1.34.

In the case of `COc1cc2c(cc1OC)[C@@H](c1ccc3c(c1)OCO3)C(C)[C@@H](C)C2=O` (stereo partly specified), the “cytotoxicity (LDH release)” value was 1.07.

On to `CC(C)[C@@H]1CC(=O)c2coc3c2[C@H]1C[C@@H](C)C3=O`, for which the “cytotoxicity (LDH release)” value is -0.0561.

For `COc1cc2oc3ccccc3c(=O)c2cc1OC`, the “cytotoxicity (LDH release)” value is -1.18 [at 91.4 µM].

Take `COC(=O)[C@@]1(C)CCC[C@]2(C)c3cc(OC)ccc3CC[C@@H]12`: the “cytotoxicity (LDH release)” value was 1.99.

In the case of `COc1cc2ccc(=O)oc2c(O)c1O[C@@H]1O[C@H](CO)[C@@H](O)[C@H](O)[C@H]1O`, the “cytotoxicity (LDH release)” value was -0.415 [at 27.5 µM].

In the case of `CC[C@H]1[C@@H](C)[C@@H](c2cc(OC)c(OC)cc2OC)[C@H](C)[C@@H](c2cc(OC)c(OC)cc2OC)[C@@]12C=C(OC)C(=O)C=C2OC`, the “cytotoxicity (LDH release)” value was -1.54.

As for `O=C1CCC(=O)N(O)CCCCCNC(=O)CCC(=O)N(O)CCCCCNC(=O)CCC(=O)N(O)CCCCCN1`, the “cytotoxicity (LDH release)” value is 6.3.

Turning to `C=C1C[C@H]2O[C@@H]3[C@@H]4[C@H](CC[C@@](C)(O)[C@@H]42)[C@H](C)COC3(C)[C@@H](OC(=O)CCCCCCC)C[C@H]1O` (stereo partly specified), the “cytotoxicity (LDH release)” value is -1.88.

In the case of `CC1=C(C)C(=O)OC(C(C)C2(O)CCC3C4C5OC5C5(O)CC=CC(=O)C5(C)C4CCC32C)C1` (stereo unspecified), the “cytotoxicity (LDH release)” value was -0.744.

Take `C[C@H](CCC(O)C(C)(O)CO)[C@@]1(O)CC[C@@]2(C)C3=C(CC[C@@]21C)[C@@]1(C)CCC(OC(=O)CCC(=O)O)C(C)(C)[C@@H]1CC3` (stereo partly specified): the “cytotoxicity (LDH release)” value was 1.73.

As for `COc1cc(C2C3=C(Cc4cc5c(cc42)OCO5)C(=O)OC3)cc(OC)c1OC` (stereo unspecified), the “cytotoxicity (LDH release)” value is 1.98.

For the molecule `CO[C@@H]1[C@H](O)[C@@H](C)O[C@@H](OC[C@@H]2C(C)OC(=O)/C=C/[C@H](C)C(O[C@@H]3O[C@H](C)CC4(OC(=O)O[C@@H]4C)C3O)[C@@H](C)CC(C)C(=O)/C=C/[C@H]3OC23)[C@@H]1OC` (stereo partly specified), the “cytotoxicity (LDH release)” value is 0.395.

On to `C=C[C@@](C)(O)CC[C@@H]1[C@@]2(C)CCCC(C)(C)[C@@H]2CC[C@@]1(C)O`, for which the “cytotoxicity (LDH release)” value is 0.635.

With `COc1ccc([C@@H]2c3cc4c(cc3C(=O)[C@H](C)C2C)OCO4)cc1OC` (stereo partly specified), the “cytotoxicity (LDH release)” value is 0.0921.

For the molecule `C/C(=C\[C@H](C)C(=O)C[C@H](O)CC1CC(=O)NC(=O)C1)[C@@H]1OC(=O)CCCC/C=C/[C@@H](O)C[C@@H]1C`, the “cytotoxicity (LDH release)” value was 1.27.

For `CC1=C[C@H]2[C@H]3C(=O)C(c4ccc(O)cc4)=C[C@@]3(c3ccc(O)cc3)[C@@H]1C(=O)[C@]2(C)O`, the “cytotoxicity (LDH release)” value is 1.96.

Take `C=C1C(=O)O[C@H]2[C@H]1CCC(C)=C1CC[C@@](C)(O)[C@@H]12`: the “cytotoxicity (LDH release)” value is 5.34.

`C/C(=C\[C@H](C)C(=O)/C=C/CC1CC(=O)NC(=O)C1)[C@@H]1OC(=O)CCCC/C=C/[C@H](O)[C@@H](O)[C@@H]1C`: the “cytotoxicity (LDH release)” value was 0.847.

Turning to `C[C@H](c1cnc(N)[nH]1)c1ccc(O)c2[nH]cc(-c3cnc(-c4c[nH]c5ccccc45)c(=O)[nH]3)c12`, the “cytotoxicity (LDH release)” value was -1.64.

Consider `COc1ccc([C@@H]2c3cc4c(cc3C[C@H](C)C2C)OCO4)cc1OC` (stereo partly specified), for which the “cytotoxicity (LDH release)” value was 1.99.

As to `CC[C@@H]1[C@H](C)[C@H](c2cc(OC)c(OC)cc2OC)[C@@H](C)[C@H](c2cc(OC)c(OC)cc2OC)[C@]12C=C(OC)C(=O)C=C2OC`, the “cytotoxicity (LDH release)” value is 6.31.

`C[C@H]1CCC2(OC1)O[C@H]1C[C@H]3[C@@H]4CC(=O)[C@]5(O)C[C@H](O)CC[C@@]5(C)[C@H]4CC[C@@]3(C)[C@H]1[C@H]2C` (stereo partly specified): the “cytotoxicity (LDH release)” value is 0.675.

In the case of `C/C1=C/[C@@H](C)[C@H](O)C/C=C/CC/C=C/C(=O)O[C@@H]1[C@H](C)C(=O)CCCC1CC(=O)NC(=O)C1`, the “cytotoxicity (LDH release)” value was 1.63.

As for `C=C1C[C@H]2O[C@@H]3[C@@H]4[C@H](CC[C@@](C)(O)[C@@H]42)[C@H](C)COC3(C)[C@@H](OC(=O)CCCCCCC)CC1=O` (stereo partly specified), the “cytotoxicity (LDH release)” value is 6.38.

A short description of another experiment: qHTS for Activators of p53 Stress Response Pathway screened against the NCATS CANVASS Library (AID 1347388). Also: potency is read from the fitted curve at half-maximal effect. As to activation: 0% is about no effect. To be noted: p53RE-bla HCT-116, beta-lactamase reporter, 16 h; series mostly up to 46.1 µM; activation: at the top concentration. The method in brief:
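p53RE-bla HCT-116 cells (4000/well) were plated 5 h at 37C, exposed to compounds for 16 h at 37C over an 11-point concentration series, then loaded with CCF4 for 2 h at room temperature; 460/530 nm emission ratio read.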
Regarding `O[C@H]1C=C2[C@H]3CN(Cc4cc5c(cc43)OCO5)[C@H]2C[C@@H]1O`, the “activation” value is -3.06%.

Consider `CC[C@@H](c1cc(OC)c(OC)cc1OC)[C@H](C)[C@@H](/C(C)=C/c1cc(OC)c(OC)cc1OC)c1cc(OC)c(OC)cc1OC`, for which the Potency result is “inactive”.

Consider `C/C=C/c1cc2c(c(=O)o1)C(=O)[C@@H](O)[C@H](C)O2`, for which the Potency was 37.1 µM (active).

As for `CC[C@@H](C)[C@H]1NC(=O)C(CC(C)C)NC(=O)[C@@H](CC(C)C)NC(=O)[C@H](Cc2c[nH]c3ccccc23)NC(=O)CNC(=O)[C@@H](CC(N)=O)NC1=O` (stereo partly drawn) (cyclo(GW[dL][ξL][dI][dN])), the “activation” value is 6.35%.

Regarding `CN1CCc2cc3c(c4c2C1(C)C(=O)c1cc(O)ccc1-4)OCO3` (stereo unspecified), the “activation” value is 22.2%.

With `COc1cc2c(cc1OC)[C@@H](c1ccc3c(c1)OCO3)C(C)[C@@H](C)C2=O` (stereo partly specified), the “activation” value was -2.29%.

As for `CC(C)[C@@H]1CC(=O)c2coc3c2[C@H]1C[C@@H](C)C3=O`, the “activation” value was 23.2%.

For `COC(=O)[C@@]1(C)CCC[C@]2(C)c3cc(OC)ccc3CC[C@@H]12`, the “activation” value is 4.51%.

As for `COc1cc2ccc(=O)oc2c(O)c1O[C@@H]1O[C@H](CO)[C@@H](O)[C@H](O)[C@H]1O`, the “activation” value was 6.84% [at 27.5 µM].

As to `O=C1CCC(=O)N(O)CCCCCNC(=O)CCC(=O)N(O)CCCCCNC(=O)CCC(=O)N(O)CCCCCN1`, the “activation” value is 11.3%.

On to `C=C1C[C@H]2O[C@@H]3[C@@H]4[C@H](CC[C@@](C)(O)[C@@H]42)[C@H](C)COC3(C)[C@@H](OC(=O)CCCCCCC)C[C@H]1O` (stereo partly specified), for which the “activation” value was 7.28%.

With `CC1=C(C)C(=O)OC(C(C)C2(O)CCC3C4C5OC5C5(O)CC=CC(=O)C5(C)C4CCC32C)C1` (stereo unspecified), the “activation” value is -8.15%.

Take `C[C@H](CCC(O)C(C)(O)CO)[C@@]1(O)CC[C@@]2(C)C3=C(CC[C@@]21C)[C@@]1(C)CCC(OC(=O)CCC(=O)O)C(C)(C)[C@@H]1CC3` (stereo partly specified): the “activation” value was 18.2%.

Regarding `COc1cc(C2C3=C(Cc4cc5c(cc42)OCO5)C(=O)OC3)cc(OC)c1OC` (stereo unspecified), the “activation” value was -7.26%.

For `CO[C@@H]1[C@H](O)[C@@H](C)O[C@@H](OC[C@@H]2C(C)OC(=O)/C=C/[C@H](C)C(O[C@@H]3O[C@H](C)CC4(OC(=O)O[C@@H]4C)C3O)[C@@H](C)CC(C)C(=O)/C=C/[C@H]3OC23)[C@@H]1OC` (stereo partly specified), the “activation” value was 22.4%.

For `C=C[C@@](C)(O)CC[C@@H]1[C@@]2(C)CCCC(C)(C)[C@@H]2CC[C@@]1(C)O`, the “activation” value is -2.25%.

With `COc1ccc([C@@H]2c3cc4c(cc3C(=O)[C@H](C)C2C)OCO4)cc1OC` (stereo partly specified), the Potency is 11.7 µM (active).

On to `CC1=C[C@H]2[C@H]3C(=O)C(c4ccc(O)cc4)=C[C@@]3(c3ccc(O)cc3)[C@@H]1C(=O)[C@]2(C)O`, for which the Potency was 0.331 µM (active).

For the molecule `C=C1C(=O)O[C@H]2[C@H]1CCC(C)=C1CC[C@@](C)(O)[C@@H]12`, the “activation” value is 3.99%.

As for `C/C(=C\[C@H](C)C(=O)/C=C/CC1CC(=O)NC(=O)C1)[C@@H]1OC(=O)CCCC/C=C/[C@H](O)[C@@H](O)[C@@H]1C`, the “activation” value is 22.3%.

Regarding `COc1ccc([C@@H]2c3cc4c(cc3C[C@H](C)C2C)OCO4)cc1OC` (stereo partly specified), the Potency is 7.41 µM (active).

For `C[C@H]1CCC2(OC1)O[C@H]1C[C@H]3[C@@H]4CC(=O)[C@]5(O)C[C@H](O)CC[C@@]5(C)[C@H]4CC[C@@]3(C)[C@H]1[C@H]2C` (stereo partly specified), the Potency was 23.4 µM (active).

Take `C/C1=C/[C@@H](C)[C@H](O)C/C=C/CC/C=C/C(=O)O[C@@H]1[C@H](C)C(=O)CCCC1CC(=O)NC(=O)C1`: the “activation” value is 5.17%.
